The source made the active and inactive calls. The calls were made as follows: active = hit-call score of the fitted dose curve at least 0.9, where 1 is the maximum; inactive = score below 0.9.

This test can be described thus: APR_HepG2_NuclearSize_72hr: Apredica 72-hour HepG2 Assay for Nuclear Size (AID 2282925). Conditions: high-content imaging, actives raise or lower the signal. In outline:
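Nuclear size was read by high-content imaging of Hoechst 33342 stain after formaldehyde fixation. Compounds ran 72 h on HepG2 at 0.39 to 200 uM, with final DMSO 0.5% v/v. Curves fitted both directions relative to DMSO control.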
In the case of `CC(C)CCCCCCOC(=O)c1ccc(C(=O)OCCCCCCC(C)C)c(C(=O)OCCCCCCC(C)C)c1`, the outcome was inactive.
The entry for `O=C(CCCCCCCCc1cccnc1)N1CCC(C=C(c2ccccc2)c2ccccc2)CC1` is “inactive”; for `COCCOc1cc2cc(C(=O)NC3CCN(C(C)C)CC3)n(CC(=O)Nc3ccc(Cl)cn3)c2cn1` it is “inactive”.
Regarding `CCCCC(CC)COC(=O)CCCCCCCCC(=O)OCC(CC)CCCC` (stereo not given), the compound was classed as inactive.
Then `CCCCCCCCO`, with “inactive”; and `Cn1c(=O)cc(Oc2ccc(F)cc2F)c2cnc(NCC(C)(C)O)nc21`, with “inactive”; and `O=C(O)CCN(C1(C(=O)NO)CCCC1)S(=O)(=O)c1ccc(Oc2ccc(F)cc2)cc1`, with “inactive”.
Then `Nc1nc2ncc(CNc3ccc(C(=O)N[C@@H](CCC(=O)O)C(=O)O)cc3)nc2c(=O)[nH]1`, with “inactive”; and `CC(C)c1cccc(C(C)C)c1N1C(=O)c2ccc(O)cc2C1=O`, with “inactive”; and `CCOC(=O)COc1ccc2c(c1)CC(NCC(O)c1cccc(Cl)c1)CC2` (stereo not given), with “inactive”.
`O=c1[nH]c2ccc(S(=O)CCN3CCC(Cc4ccc(F)cc4)CC3)cc2o1` (stereo not given): the compound was called inactive.
The entry for `COc1ccc2sc(C(=O)Nc3nnn[nH]3)c(OC(C)C)c2c1` is “inactive”; for `CC(C)=CCC/C(C)=C/CO` it is “inactive”; for `CC1(C)C(=O)N(Br)C(=O)N1Br` it is “inactive”.
The entry for `COc1ccc(/C=C/S(=O)(=O)NC(=O)c2ccc(C)cc2Cl)cc1` is “inactive”.
Take `Cc1ccc(N)cc1O`: the outcome was inactive.
The entry for `Nc1cccc(N)c1` is “inactive”.
With `COC(=O)c1ccccc1O`, the result was inactive.
The entry for `CCCCC(CC)COC(=O)c1ccc(C(=O)OCC(CC)CCCC)cc1` (stereo not given) is “inactive”; for `CC/C(=C\C(=N/O)C(N)=O)C(C)[N+](=O)[O-]` (stereo not given) it is “inactive”.
Then `O=C(NS(=O)(=O)/C=C/c1ccccc1)c1ccc(F)cc1Cl`, with “inactive”; and `CCOCCO`, with “inactive”.
Then `CC[C@H]1OC(=O)[C@H](C)[C@@H](O[C@H]2C[C@@](C)(OC)[C@@H](O)[C@H](C)O2)[C@H](C)[C@@H](O[C@@H]2O[C@H](C)C[C@H](N(C)C)[C@H]2O)[C@](C)(O)C[C@@H](C)C(=O)[C@H](C)[C@@H](O)[C@]1(C)O`, with “inactive”; and `CC[C@H]1CC[C@H](NCc2cc3c(cc2OC)[C@H]2C[C@H]2C(=O)N3C)[C@H](c2ccccc2)N1`, with “inactive”; and `CC(C)CCO`, with “inactive”.
Regarding `CNCc1ccc(NC(=O)c2c[nH]c3c2C(=O)CCC3)cc1`, the result was inactive.
The entry for `CC(C)CC(C)(O)C#CC(C)(O)CC(C)C` (stereo not given) is “inactive”.
As to `C1=CCCC=CCCC=CCC1`, the result was inactive.
The entry for `CCCCCCc1ccc(O)cc1O` is “inactive”; for `CN(C)c1ccc(Cc2ccc(N(C)C)cc2)cc1` it is “inactive”.

These data come from PubChem BioAssay (EPA / NIEHS).
